Results reported in PubChem BioAssay (Tox21).
Results filed as inconclusive are left out. Entries that show only a call come without a potency. Values without a mark were called inactive. Activity calls are given as the source filed them. The call rests on the fitted dose curve; in most records, active means well fitted cell-killing curve with a large enough effect in the repeat runs; inconclusive means weak or mixed curves, or effect the other way; inactive means flat fitted curve, though single readings scatter.

What was measured:
[1] = cAMP Responsive Elements (CRE) small molecule antagonists, cell-based qHTS assay: qHTS cell viability counter screen (AID 2060913); further: nearly all actives have a fitted effect of over 40% in size
How it was run: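 CRE-bla HEK293T cells (2,000/well, 18 h) given compound plus NKH477 0.25 uM final for 3 h at 37C; viability counter-screen by CellTiter-Glo luminescence in same wells after 30 min.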

[2] = cAMP Responsive Elements (CRE) small molecule agonists, cell-based qHTS assay: qHTS cell viability counter screen (AID 2060914); further: nearly all actives have a fitted effect of over 50% in size
How it was run: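 Cytotoxicity was measured as ATP luminescence (CellTiter-Glo, 30 min at room temperature) in the same wells as the CRE-bla FRET read-out. HEK293T CRE-bla cells had 3 h compound exposure at 37C/5% CO2.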

## CCOC(=O)CC(C)=O
[1]
  Potency: inactive
[2]
  Potency: inactive

## CCO
[1]
  Potency: inactive
[2]
  Potency: inactive

## COC(=O)Nc1nc2ccc(C(=O)c3cccs3)cc2[nH]1
[1]
  Potency: inactive
[2]
  Potency: inactive

## C[n+]1ccn(Cc2ccccc2)c1
[1]
  Potency: inactive
[2]
  Potency: inactive

## COC=O
[1]
  viability change, negative = cytotoxic: -17.9% [at 8.39 µM]
[2]
  activity change, negative = cytotoxicity: -1.81% [at 8.39 µM]

## CC(C)(O)CCCC1=CCC(C=O)CC1 (configuration not stated)
[1]
  Potency: inactive
[2]
  Potency: inactive

## CCNC(=O)[C@@H]1CCCN1C(=O)[C@H](CCCN=C(N)N)NC(=O)[C@H](CC(C)C)NC(=O)CNC(=O)[C@H](Cc1ccc(O)cc1)NC(=O)[C@H](CO)NC(=O)[C@H](Cc1c[nH]c2ccccc12)NC(=O)[C@H](Cc1cnc[nH]1)NC(=O)[C@@H]1CCC(=O)N1
[1]
  Potency: inactive
[2]
  Potency: inactive

## O=C1OC2(c3ccc(O)cc3Oc3cc(O)ccc32)c2ccc(N=C=S)cc21
[1]
  Potency: inactive
[2]
  Potency: inactive

## CN(C)c1ccc(Cc2ccc(N(C)C)cc2)cc1
[1]
  Potency: inactive
[2]
  Potency: inactive

## CSc1ccc(C(=O)c2[nH]c(=O)[nH]c2C)cc1
[1]
  Potency: inactive
[2]
  Potency: inactive

## FC(F)(F)C(Cl)Br (configuration not stated)
[1]
  Potency: inactive
[2]
  Potency: inactive

## Clc1ccc2c(c1)Nc1ccccc1S2
[1]
  Potency: inactive
[2]
  Potency: inactive

## O=C1c2ccccc2C(=O)N1SC1CCCCC1
[1]
  Potency: inactive
[2]
  Potency: inactive

## CCCC(C)C(O)CC (configuration not stated)
[1]
  Potency: inactive
[2]
  Potency: inactive

## O=C(O)CCc1ccccc1
[1]
  Potency: inactive
[2]
  Potency: inactive

## O=C1c2ccccc2C(=O)c2c(Cl)cccc21
[1]
  Potency: inactive
[2]
  Potency: inactive

## CCOC(=O)Cn1c(=O)sc2cccc(Cl)c21
[1]
  Potency: inactive
[2]
  Potency: inactive

## CNCCCCOc1ccccc1Cc1ccccc1
[1]
  Potency: inactive
[2]
  Potency: inactive

## NC(=O)N1c2ccccc2CC(=O)c2ccccc21
[1]
  Potency: inactive
[2]
  Potency: inactive

## CC[C@H](C)[C@@H](C(=O)O)n1sc2ccccc2c1=O
[1]
  Potency: inactive
[2]
  Potency: inactive

## CC(C)c1cc2c(cc1S(=O)(=O)O)[C@@]1(C)CCC[C@@](C)(C(=O)O)[C@@H]1CC2
[1]
  Potency: inactive
[2]
  Potency: inactive

## c1ccc2c(c1)-c1ccc3ccc4cccc5cc-2c1c3c45
[1]
  Potency: inactive
[2]
  Potency: inactive

## Nc1ccccc1S(=O)(=O)c1ccccc1
[1]
  Potency: inactive
[2]
  Potency: inactive

## O=C1c2ccccc2C(=O)N1CO
[1]
  Potency: inactive
[2]
  Potency: inactive

## C[n+]1c2cc(N)ccc2cc2ccc(N)cc21 (tested in a mixture with another compound)
[1]
  Potency: inactive
[2]
  Potency: inactive

## CCCCCCCCCCCCO
[1]
  Potency: inactive
[2]
  Potency: inactive

## OCCOCCOCCO
[1]
  Potency: inactive
[2]
  Potency: inactive

## CC1=C(C)C(=O)C(CCCCC#CCCCC#CCO)=C(C)C1=O
[1]
  Potency: inactive
[2]
  Potency: inactive

## CC1CCc2cc(F)cc3c(=O)c(C(=O)O)cn1c23 (configuration not stated)
[1]
  Potency: inactive
[2]
  Potency: inactive

## O[Si](c1ccccc1)(c1ccccc1)c1ccccc1
[1]
  Potency: inactive
[2]
  Potency: inactive

## CN1CCCC(n2nc(Cc3ccc(Cl)cc3)c3ccccc3c2=O)CC1 (configuration not stated)
[1]
  Potency: inactive
[2]
  Potency: inactive

## CCC(=O)OC(C)(C)C1CC=C(C)CC1 (configuration not stated)
[1]
  Potency: inactive
[2]
  Potency: inactive

## NC(=O)c1c(Cl)cccc1Cl
[1]
  Potency: inactive
[2]
  Potency: inactive

## C=CCOC(=O)CCC1CCCCC1
[1]
  Potency: inactive
[2]
  Potency: inactive

## O=C(O)C(O)[C@H](O)[C@@H](O)[C@H](O)[C@H](O)CO (some centres not stated)
[1]
  Potency: inactive
[2]
  Potency: inactive

## CC(C)c1cc(C(C)C)cc(C(C)C)c1
[1]
  Potency: inactive
[2]
  Potency: inactive

## Nc1cccc([N+](=O)[O-])c1
[1]
  Potency: inactive
[2]
  Potency: inactive

## Cc1ncc(COP(=O)(O)O)c(C=O)c1O
[1]
  Potency: inactive
[2]
  Potency: inactive

## CO[C@@]1(NC(=O)C(C(=O)O)c2ccc(O)cc2)C(=O)N2C(C(=O)O)=C(CSc3nnnn3C)CO[C@@H]21 (some centres not stated)
[1]
  Potency: inactive
[2]
  Potency: inactive

## CC(=O)OCC(=O)[C@@]12N=C(C)O[C@@H]1C[C@H]1[C@@H]3CCC4=CC(=O)C=C[C@]4(C)[C@H]3[C@@H](O)C[C@@]12C
[1]
  Potency: inactive
[2]
  Potency: inactive

## CC(C)c1ccc(C(=O)N=C(N)N)cc1S(C)(=O)=O
[1]
  Potency: inactive
[2]
  Potency: inactive

## CCOC(=O)OC(=O)OCC
[1]
  Potency: inactive
[2]
  Potency: inactive

## Nc1cc(-c2ccncc2)c[nH]c1=O
[1]
  Potency: inactive
[2]
  Potency: inactive

## OC(C#CCN1CCCC1)(c1ccccc1)c1ccccc1
[1]
  Potency: inactive
[2]
  Potency: inactive

## Nc1nc(-c2ccccc2)cs1
[1]
  Potency: inactive
[2]
  Potency: inactive

## O=C(O)c1ccccc1C(=O)Nc1ccc(S(=O)(=O)Nc2nccs2)cc1
[1]
  Potency: inactive
[2]
  Potency: inactive

## O=C(O)c1ccc(O)cc1
[1]
  Potency: inactive
[2]
  Potency: inactive

## O=c1[nH]c(=O)c2ccccc2o1
[1]
  Potency: inactive
[2]
  Potency: inactive

## CC(NC(CCc1ccccc1)C(=O)O)C(=O)N1C(=O)N(C)CC1C(=O)O (configuration not stated)
[1]
  Potency: inactive
[2]
  Potency: inactive

## CC(O)CO (configuration not stated)
[1]
  Potency: inactive
[2]
  Potency: inactive

## CC(C)(C)c1n[nH]c(=O)n(N)c1=O
[1]
  Potency: inactive
[2]
  Potency: inactive

## O=C1CCc2ccccc2O1
[1]
  Potency: inactive
[2]
  Potency: inactive

## O=c1[nH]c2cc(C(F)(F)F)c(N3CCOCC3)cc2n(CP(=O)(O)O)c1=O
[1]
  Potency: inactive
[2]
  Potency: inactive

## CN1CCC(Nc2ncc3ncnc(Nc4ccc(F)c(Cl)c4)c3n2)CC1
[1]
  Potency: inactive
[2]
  Potency: inactive

## Clc1cccc(C(c2ccc3nc[nH]c3c2)n2ccnc2)c1 (configuration not stated)
[1]
  Potency: inactive
[2]
  Potency: inactive

## CCCCCCO
[1]
  Potency: inactive
[2]
  Potency: inactive
